PubChem BioAssay
Results with a measured potency or affinity are listed apart. Results filed as inconclusive are left out. Unmarked numbers belong to inactive results. The source made the active and inactive calls. The rule behind the calls is not given here.

Assay: NIH:OVCAR-3 ovarian cancer cell cytotoxicity, dose response, PAX8 inhibitor project, plate reader, dry powder samples (AID 743044)
Details: NIH:OVCAR-3 ovarian cancer cell viability; max activity: at 35 µM, active compounds read low unless noted; series mostly up to 50 µM

Compound | max activity
C[C@@H]1CCCCO[C@H](CN(C)Cc2ccc(Cl)c(Cl)c2)[C@@H](C)CN([C@@H](C)CO)C(=O)c2cc(NS(=O)(=O)c3ccc(Cl)cc3)ccc2O1 | -6.91% [at 4.2 µM, active compounds read low]
C[C@H](CO)N1C[C@H](C)[C@@H](CN(C)C(=O)Nc2ccc(F)cc2)OCc2ccccc2-c2c(n(C)c3ccccc23)C1=O | 31.5%
C[C@H](CO)N1C[C@H](C)[C@H](CN(C)C(=O)NC2CCCCC2)Oc2cc(C#Cc3ccc(F)cc3)ccc2S1(=O)=O | -20.7%
C[C@H]1CCCCO[C@H](CN(C)S(=O)(=O)c2ccc(Cl)cc2)[C@@H](C)CN([C@@H](C)CO)C(=O)c2cc(NS(=O)(=O)c3ccc(Cl)cc3)ccc2O1 | -21.5%
C[C@@H]1CCCCO[C@H](CN(C)C(=O)Nc2ccc(C(F)(F)F)cc2)[C@H](C)CN([C@@H](C)CO)C(=O)c2cc(NS(=O)(=O)c3ccc(Cl)cc3)ccc2O1 | -7.31%
C[C@H](CO)N1C[C@H](C)[C@@H](CN(C)Cc2ccc(Cl)c(Cl)c2)OCCCC[C@H](C)Oc2ccc(NC(=O)Nc3ccccc3)cc2C1=O | -26.8% [at 0.26 µM, active compounds read low]
C[C@@H]1CN([C@@H](C)CO)C(=O)c2cc(NC(=O)c3ccccc3)ccc2O[C@@H](C)CCCCO[C@H]1CN(C)Cc1ccc(C(F)(F)F)cc1 | -28.2% [at 0.26 µM, active compounds read low]
Cc1ccc(S(=O)(=O)Nc2ccc3c(c2)C(=O)N([C@H](C)CO)C[C@H](C)[C@H](CN(C)C(=O)c2ccccc2)OCCCC[C@H](C)O3)cc1 | -23.6%

Assay: IOSE-T80 ovarian epithelial cell cytotoxicity, dose response, cytotoxicity control for PAX8 inhibitor project, plate reader, dry powder samples (AID 743045);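 note: 0% = neutral control median and -100% = positive control median; more negative values mean more cell killing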
Details: IOSE-T80 ovarian epithelial cells; series mostly up to 35 µM

Compound | outcome
C[C@H]1CCCCO[C@H](CN(C)Cc2ccc(Cl)c(Cl)c2)[C@@H](C)CN([C@@H](C)CO)C(=O)c2cc(NC(=O)Nc3ccc(F)cc3)ccc2O1 | inactive
C[C@@H]1CN([C@@H](C)CO)C(=O)c2c(c3ccccc3n2C)-c2ccccc2CO[C@H]1CN(C)C(=O)Nc1ccc2c(c1)OCO2 | inactive
C[C@@H]1CCCCO[C@H](CN(C)Cc2ccc(C(F)(F)F)cc2)[C@H](C)CN([C@@H](C)CO)C(=O)c2cc(NC(=O)Nc3ccc(F)cc3)ccc2O1 | inactive
C[C@H](CO)N1C[C@H](C)[C@H](CN(C)S(=O)(=O)c2cccs2)OCCCC[C@H](C)Oc2ccc(NC(=O)NC3CCCCC3)cc2C1=O | inactive
C[C@H]1CCCCO[C@@H](CN(C)S(=O)(=O)c2cccs2)[C@@H](C)CN([C@@H](C)CO)C(=O)c2cc(NC(=O)NC3CCCCC3)ccc2O1 | inactive
C[C@@H]1CN([C@H](C)CO)C(=O)c2cc(NS(=O)(=O)c3ccc(F)cc3)ccc2O[C@@H]1CN(C)Cc1ccc(C(F)(F)F)cc1 | inactive
C[C@@H]1CCCCO[C@H](CN(C)C(=O)Cc2ccccc2)[C@H](C)CN([C@@H](C)CO)C(=O)c2cc(NC(=O)Nc3ccc(C(F)(F)F)cc3)ccc2O1 | inactive
C[C@H](CO)N1C[C@H](C)[C@@H](CN(C)C(=O)NC2CCCCC2)Oc2cc(C#Cc3ccc(F)cc3)ccc2S1(=O)=O | inactive
C[C@@H]1CCCCO[C@H](CN(C)C)[C@H](C)CN([C@H](C)CO)C(=O)c2cc(NC(=O)Nc3cccc4ccccc34)ccc2O1 | inactive
C[C@@H]1CCCCO[C@@H](CN(C)S(=O)(=O)c2ccc(Cl)cc2)[C@H](C)CN([C@@H](C)CO)C(=O)c2cc(NS(=O)(=O)c3ccc(Cl)cc3)ccc2O1 | inactive
C[C@H](CO)N1C[C@H](C)[C@@H](CN(C)Cc2ccc(Oc3ccccc3)cc2)OCc2ccccc2-c2c(n(C)c3ccccc23)C1=O | inactive
C[C@@H]1CN([C@@H](C)CO)C(=O)c2cc(NC(=O)Nc3ccc4c(c3)OCO4)ccc2O[C@@H]1CN(C)C(=O)Nc1ccc(C(F)(F)F)cc1 | inactive
C[C@@H]1CN([C@@H](C)CO)C(=O)c2cc(NS(=O)(=O)c3ccccc3)ccc2O[C@@H](C)CCCCO[C@@H]1CN(C)Cc1ccc(C(F)(F)F)cc1 | inactive
C[C@@H]1CN([C@@H](C)CO)C(=O)Cc2cc(NC(=O)Nc3ccc(C(F)(F)F)cc3)ccc2O[C@H]1CN(C)S(=O)(=O)c1ccc(F)cc1 | inactive
C[C@@H]1CCCCO[C@H](CN(C)Cc2ccc(C(F)(F)F)cc2)[C@H](C)CN([C@H](C)CO)C(=O)c2cc(NC(=O)Nc3ccc(F)cc3)ccc2O1 | inactive
CN1c2ccc(C#Cc3cccnc3)cc2[C@@H]2[C@@H](CCN2C(=O)Cc2cccnc2)[C@@H]1CO | inactive
COc1ccc(NC(=O)Nc2ccc3c(c2)C(=O)N([C@@H](C)CO)C[C@@H](C)[C@@H](CN(C)Cc2ccc(C(F)(F)F)cc2)OCCCC[C@@H](C)O3)cc1 | inactive
O=C(Nc1ccc(C(F)(F)F)cc1)N1C[C@@H]2N[C@H](C1)C2c1ccc(-c2ccccc2)cc1 (stereo partly drawn) | inactive
C[C@H]1CN([C@@H](C)CO)C(=O)CCCn2nncc2CO[C@@H]1CN(C)C(=O)Nc1ccc(-c2cccs2)cc1 | inactive
CCCN(C)C[C@H]1OCCCC[C@@H](C)Oc2ccc(NC(=O)c3ccccc3)cc2C(=O)N([C@H](C)CO)C[C@H]1C | inactive

Compound | outcome
CC(C)CC#Cc1ccc2c(c1)O[C@@H](CN(C)Cc1ccncc1)[C@H](C)CN([C@@H](C)CO)S2(=O)=O | inactive
C[C@@H]1CN([C@H](C)CO)C(=O)c2cc(NC(=O)Nc3ccc(F)cc3)ccc2O[C@@H](C)CCCCO[C@H]1CN(C)C(=O)Nc1ccc(F)cc1 | inactive
Cc1ccc(S(=O)(=O)N(C)C[C@H]2OCCCC[C@@H](C)Oc3ccc(NS(=O)(=O)c4ccc(F)cc4)cc3C(=O)N([C@@H](C)CO)C[C@H]2C)cc1 | inactive
C[C@H]1CCCCO[C@@H](CN(C)C)[C@@H](C)CN([C@@H](C)CO)C(=O)c2cc(NC(=O)Nc3ccc(C(F)(F)F)cc3)ccc2O1 | inactive
Cc1ccc(S(=O)(=O)Nc2ccc3c(c2)C(=O)N([C@@H](C)CO)C[C@@H](C)[C@@H](CN(C)Cc2ccc(C(F)(F)F)cc2)OCCCC[C@@H](C)O3)cc1 | inactive
COc1ccccc1-c1ccc2c(c1)[C@H]1[C@H](CCN1S(=O)(=O)c1ccccc1F)[C@H](CO)N2 | inactive
COc1ccccc1-c1ccc2c(c1)O[C@H](CN(C)Cc1ccc3c(c1)OCO3)[C@H](C)CN([C@@H](C)CO)S2(=O)=O | inactive
COc1ccc(S(=O)(=O)N2CCCCN3[C@H](C2)[C@H](c2ccc(C#CC(C)C)cc2)[C@@H]3CO)cc1 | inactive
C[C@@H]1CCCCO[C@H](CN(C)CC2CCCCC2)[C@H](C)CN([C@H](C)CO)C(=O)c2cc(NS(=O)(=O)c3ccc(Cl)cc3)ccc2O1 | inactive
COc1ccc(S(=O)(=O)N(C)C[C@H]2Oc3ccc(NC(=O)Nc4ccc(C(F)(F)F)cc4)cc3CC(=O)N([C@H](C)CO)C[C@@H]2C)cc1 | inactive
COc1ccc(S(=O)(=O)N2CCCCN3[C@H](C2)[C@@H](c2ccc(C#CC(C)C)cc2)[C@@H]3CO)cc1 | inactive
COc1ccc(NC(=O)Nc2ccc3c(c2)CC(=O)N([C@@H](C)CO)C[C@@H](C)[C@@H](CN(C)Cc2ccc(Oc4ccccc4)cc2)O3)cc1 | inactive
C[C@@H]1CCCCO[C@H](CN(C)Cc2ccc(Cl)c(Cl)c2)[C@@H](C)CN([C@@H](C)CO)C(=O)c2cc(NS(=O)(=O)c3ccc(Cl)cc3)ccc2O1 | inactive
C[C@H](CO)N1C[C@H](C)[C@@H](CN(C)C(=O)Nc2ccc(F)cc2)OCc2ccccc2-c2c(n(C)c3ccccc23)C1=O | inactive
C[C@H](CO)N1C[C@H](C)[C@H](CN(C)C(=O)NC2CCCCC2)Oc2cc(C#Cc3ccc(F)cc3)ccc2S1(=O)=O | inactive
C[C@H]1CCCCO[C@H](CN(C)S(=O)(=O)c2ccc(Cl)cc2)[C@@H](C)CN([C@@H](C)CO)C(=O)c2cc(NS(=O)(=O)c3ccc(Cl)cc3)ccc2O1 | inactive
C[C@@H]1CCCCO[C@H](CN(C)C(=O)Nc2ccc(C(F)(F)F)cc2)[C@H](C)CN([C@@H](C)CO)C(=O)c2cc(NS(=O)(=O)c3ccc(Cl)cc3)ccc2O1 | inactive
C[C@H](CO)N1C[C@H](C)[C@@H](CN(C)Cc2ccc(Cl)c(Cl)c2)OCCCC[C@H](C)Oc2ccc(NC(=O)Nc3ccccc3)cc2C1=O | inactive
C[C@@H]1CN([C@@H](C)CO)C(=O)c2cc(NC(=O)c3ccccc3)ccc2O[C@@H](C)CCCCO[C@H]1CN(C)Cc1ccc(C(F)(F)F)cc1 | inactive
Cc1ccc(S(=O)(=O)Nc2ccc3c(c2)C(=O)N([C@H](C)CO)C[C@H](C)[C@H](CN(C)C(=O)c2ccccc2)OCCCC[C@H](C)O3)cc1 | inactive
